The full list was thinned out, with hits kept by preference.
GluA2 TARP mod: modulators of GluA2-stargazin AMPA receptor complexes, primary screen, cell-based, membrane potential dye; Voltage-dependent calcium channel gamma-2 subunit (Mus musculus) + Glutamate receptor 2 …; HEK293 GluA2+stargazin, membrane potential dye (FDSS), glutamate EC50; hits were called plate by plate, in both directions; calls only at 30 µM; hit rate 3.5% among 40,000; AID 1259245, 2017;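 active = any of four per-well response measures lying three or more SD from its plate-wide compound average, in either direction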
GIRK2 activator: activators of NPY4-receptor-primed GIRK2 channels, summary, cell-based, HEK293, thallium flux; 34,000 tested, under 10 active; HEK293 GIRK2/NPY4 cells, thallium flux fluorescence; activation (% efficacy), % for hits at 37.5 µM; G protein-activated inward rectifier potassium channel 2 (Homo sapiens), P48051;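 active = primary screen hit, no activity in plain HEK293 cells, and in GIRK2-only cells above 5% efficacy rising with concentration; inactive = the rest, including fluorescent compounds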;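 also: efficacy is normalized control-subtracted fluorescence 15 s after thallium addition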
Each line names hits and unclear results; the compound was inactive in the other large screens; ! = a repeat was not active.

COc1ccc(OC)c(-c2ccc(=O)n(Cc3cccc([N+](=O)[O-])c3)n2)c1	GluA2 TARP mod active
CCOCCn1c(-n2nc(C)cc2C)nc2c1c(=O)n(Cc1ccccc1C)c(=O)n2C	none
CCOC(=O)C1C(=O)CC(C)(O)C(C(=O)OCC)C1c1ccc(C)cc1 (centres undefined)	GluA2 TARP mod active
O=C(Nc1cc(-c2ccco2)nn1-c1nc2c(c(=O)[nH]1)CCCC2)C12CC3CC(CC(C3)C1)C2	none
COc1ccc(OCC(=O)Nc2ccc3c(c2)N(CCC(C)C)C(=O)C(C)(C)CO3)cc1	none (no result: GIRK2 activator)
O=C(CCSc1ccc(Cl)cc1)Nc1nnc(-c2ccccn2)o1	none
CSc1ccccc1C(=O)Nc1ccc2c(c1)C(=O)N(C)c1cc(C)ccc1O2	none
CCC(=O)Nc1ccc(SCC(=O)NCc2ccc(F)cc2)nn1	none (no result: GluA2 TARP mod)
O=C(Cc1cc(-c2ccc(F)cc2F)on1)Nc1ccon1	none
COc1cc(/C=C/C(=O)c2ccc(O)cc2)cc(OC)c1OC	none (no result: GIRK2 activator)
CCOc1ccccc1NC(=O)Cn1c(=O)n(C(C)C)c(=O)c2nscc21	GluA2 TARP mod active
Cc1ccc(C)c(S(=O)(=O)Nc2ccc(C(=O)NCCc3ccccc3)cc2)c1	none (no result: GIRK2 activator)
COc1cccc(C(=O)CSc2cc(N3CCOCC3)ncn2)c1	none
COc1ccc(-c2csc(CN3CCN(C(=O)c4ccc(F)cc4F)CC3)n2)cc1	none (no result: GIRK2 activator)
CN1C2=C(C(=O)CC(C)(C)C2)C(c2cc(Br)ccc2O)C2=C1CC(C)(C)CC2=O	GluA2 TARP mod active (no result: GIRK2 activator)
CCOc1ccc(CC(=O)Nc2ccc3c(c2)CCCN3S(=O)(=O)c2ccc(C)cc2)cc1	GluA2 TARP mod active (no result: GIRK2 activator)
O=C(Cn1nc(-c2cccnc2)ccc1=O)Nc1nc2ccccc2[nH]1	GluA2 TARP mod active
Cc1ccc(CN2C(=O)CC(N3CCOCC3)C2=O)cc1 (centres undefined)	none
Cc1ccc(OCC(=O)Nc2ccc3c(c2)CCCN3S(=O)(=O)c2ccc(C)cc2)cc1	none (no result: GIRK2 activator)
CCOc1ccc2c(c1)sc(=NC(=O)c1ccc(S(=O)(=O)C(C)C)cc1)n2CCOC	GluA2 TARP mod active
CCOC(=O)c1ccc(Nc2cc(C)nc(-n3cc([N+](=O)[O-])cn3)n2)cc1	none
COc1ccc(S(=O)(=O)NCC(C)(O)C2CC2)cc1Cl (centres undefined)	none
Cc1cccc(Nc2ccc(N3CCN(C(=O)C(C)(C)C)CC3)nn2)n1	none (no result: GluA2 TARP mod)
O=C(CCSc1ccccc1)Nc1cc(-c2cccs2)nn1CCO	GluA2 TARP mod active
Cc1sc(NC(=S)NC(=O)COc2ccc(Br)cc2Cl)c(C(N)=O)c1C	none (no result: GIRK2 activator)
Cc1ccc(NC(=O)Cn2ncn3nc4c(c3c2=O)CCCC4)cc1F	none
CC(C)(C)c1ccc(OCC(=O)Nc2ccc(CC(=O)NC3CC3)cc2)cc1	none
COc1ccc(-n2nnnc2SC(C)C(=O)Nc2ccc(C(=O)O)cc2)cc1 (centres undefined)	GluA2 TARP mod active (no result: GIRK2 activator)
CN1C(=O)C2C(c3ccc([N+](=O)[O-])cc3)NN(C)C2C1=O (centres undefined)	GluA2 TARP mod active (no result: GIRK2 activator)
CNC(=O)Cc1ccc(NC(=O)C(C)(C)C)cc1	none
CC(C)(C)c1cc(NC(=O)CCSc2ccccc2)n(CCO)n1	GluA2 TARP mod active
Cc1nnc(NC(=O)CSc2nc(=O)n(CC3CCCO3)c3c2CCCC3)s1 (centres undefined)	none
CCOC(=O)CNC(=O)CSc1ccnc2c1c(=O)n(C)c(=O)n2C	none
Cc1nc(N2CCN(c3ccccc3F)CC2)c2c3c(sc2n1)CCCC3	none (no result: GIRK2 activator)
CC1Cc2ccccc2N1C(=O)CN1C(=O)c2ccccc2S1(=O)=O (centres undefined)	none
O=C(NCC(c1cccs1)N1CCOCC1)c1c(F)cccc1Cl (centres undefined)	none
COc1ccc(OC)c(-c2ccc(=O)n(CCNC(=O)Nc3cc(C)cc(C)c3)n2)c1	GluA2 TARP mod active
CC(=O)Nc1ccc(NC(=O)CSc2ccc(NC(=O)C3CC3)nn2)cc1	none
O=C(CCc1csc(NS(=O)(=O)c2ccccc2)n1)Nc1nc2ccccc2s1	none
O=C(CCCc1ccccc1)N1CCN(c2nccn2-c2cccc(Cl)c2)CC1	GluA2 TARP mod active
CC(=O)Nc1sc2c(c1-c1nc3ccccc3s1)CCN(Cc1ccccc1)C2	none (no result: GIRK2 activator)
CC(=O)Nc1cccc(NC(=O)CSc2ccc(NC(C)=O)nn2)c1	none (no result: GluA2 TARP mod)
CC(=O)N1CCN(c2oc(-c3ccccc3)nc2S(=O)(=O)c2ccccc2)CC1	none
O=C1CC2(CCN(C(=O)c3ccc(-c4ccccc4)cc3)CC2)Oc2ccccc21	none (no result: GIRK2 activator)
Cc1ccc(S(=O)(=O)N2CCC(C(=O)Nc3ccc(S(C)(=O)=O)cc3)CC2)cc1	none

High-throughput results from PubChem.
